What all share (assay): NCI-60 one-dose screen, 48 h (100 = growth as untreated, 0 = no growth, -100 = all killed)
Conditions in all cases: 10 µM unless noted

The test system of test [1] is DU-145 prostate.
For test [2], the system named is K-562 leukemia.
Test [3] relates to MALME-3M melanoma.
Test [4] concerns MDA-MB-231 breast.
The test system of test [5] is RXF 393 renal.
The subject of test [6] is SF-268 CNS.
Test [7] relates to SF-295 CNS.
The test system of test [8] is SF-539 CNS.
Test [9] deals with UACC-257 melanoma.
In test [10] the test system is M14 melanoma.

Values joined by “and” are separate entries in the source; they are usually repeats but may differ in a detail not shown here. Equal entries are not always repeated. This is part of a sample that, as a whole, favours compounds with a hit. Of some 83,000 tested, about 20% had one in any assay.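 Cell lines were cultured in 96-well plates, exposed to a single compound concentration, and assessed for percent growth 48 hours later.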 Values without a mark were called inactive. Active and inactive are the calls of the source. How the source made its calls: active means growth percent below 10; inactive means the rest.

For `C[C@]12CC[C@H](O)C[C@@H]1CC[C@@H]1[C@@H]2CC[C@]2(C)OC(=O)CC[C@@H]12`, the growth in [1] is 107%; in test [2] it was 118%; in test [3] it was 82.7%; in [4] it was 91.1%; in [5], 117%; in test [6], 98.7%. Moreover, the growth in test [7] is 93.9%; in test [8], 95.9%; in test [9] it was 73.7%; in test [10], 100%.
Take `O=c1[nH]c(=O)[nH]c(=O)[nH]1`: the growth was 119% in test [1]; 65.2% in test [2]; 114% in test [3]; 122% in test [4]; 91.1% in test [5]; 116% in [6]. Further, the growth was 97.6% in test [7], 104% in [8], 146% in [9] and 111% in test [10].
`C[C@H](O)CCC(=O)c1ccoc1`: the growth in [1] was 100%; in test [2] it was 96.5%; in test [3], 106%; in test [4] it was 108%; in test [5], 99.4%; in test [6] it was 98.9%. In addition, the growth in test [7] is 107%; in [8] it was 102%; in test [9], 99.5%; in test [10] it was 108%.
As for `O=P1(N(CCCl)CCCl)NCCCO1` (configuration not stated), the growth in test [1] is 124%; in test [2] it was 104%; in [3] it was 96.5%; in test [4], 107%; in test [5], 110%; in test [6] it was 117%. For the same compound, the growth was 107% in test [7], 110% in test [8], 109% in [9] and 101% in [10].
In the case of `COc1ccc(C(C#N)C(C)=O)cc1` (configuration not stated), the growth is 92.6% in [1]; 104% in test [2]; 108% in test [3]; 116% in [4]; 111% in test [5]; 88.9% in test [6]. The growth is 107% in test [7], 103% in test [8] and 93% in test [9].
For `COC(=O)C12C3C4C1C1C2C3C41NC(=O)c1csc([C@@H](C[C@H](C(C)C)N(C)C(=O)[C@@H](NC(=O)[C@H]2CCCCN2C)C2CC2)OC(C)=O)n1` (some centres not stated), the growth in test [1] is 8.04% (active); in test [2], 8.03% (active); in test [3], 63.9%; in [4], 4.12% (active); in test [5] it was 19.7%; in [6], 25.6%. For the same compound, the growth was 9.2% (active) in [7], -24.4% (active) in test [8], 56% in test [9] and 9.39% (active) in test [10].
On to `Cc1cc(N(CCCl)CCCl)ccc1C=Nc1ccc(-c2csc(-c3ccccc3)n2)cc1`, for which the growth is 68.3% in [1]; 80.4% in test [2]; 115% in test [3]; 90.3% in test [4]; 90.1% in test [5]; 66.7% in [6]. Besides, the growth in [7] was 66.2%; in [8] it was 74.4%; in test [9] it was 86.5%; in test [10], 92.6%.
For `CC1(C)N=C(N)N=C(N)N1c1ccc(CCC(=O)Nc2ccc(S(=O)(=O)F)cc2)cc1`, the growth was 28.1% in test [1]; 12.9% in test [2]; 47% in [3]; 76.4% in test [4]; 47.3% in [5]; 25.1% in [6]. Also, the growth in [7] was 40.3%; in test [8] it was 28.7%; in [9], 41.1%; in [10], 35.9%.
Regarding `CC[C@H](C)[C@H](NC(=O)[C@H]1CCCCN1C)C(=O)N(C)[C@H](C[C@@H](OC(C)=O)c1nc(C(=O)NC23C4C5C2C2C3C4C52C(=O)OC)cs1)C(C)C` (some centres not stated), the growth in [1] is -7.13% (active); in [2], 6.1% (active); in [3], 56.9%; in test [4], 20.3%; in [5], 34.2%; in [6], 24.9%. Further, the growth in test [7] is 6.06% (active); in test [8], -11.4% (active); in test [9], 46.4%; in test [10] it was 10.2%.
On to `CCN(CC)CCn1c(=O)n(C)c2ccccc21`, for which the growth in test [1] is 109%; in test [2] it was 103%; in [3], 103%; in test [4], 119%; in [5] it was 106%; in [6] it was 101%. Besides, the growth in test [7] was 111%; in [8], 98.1%; in [9] it was 97.5%.
As to `C[C@@]12CCCc3coc(c31)C(=O)c1cc3c(cc12)C(=O)C1=C(NCCS1(=O)=O)C3=O`, the growth in [1] was -91.8% (active); in test [2], -38.6% (active); in test [3] it was -98.2% (active); in test [4] it was -23.7% (active); in [5] it was 6.73% (active); in test [6], -1.36% (active). For the same compound, the growth in test [7] was 2.57% (active); in [8], -63.4% (active); in test [9] it was -94.2% (active); in test [10], -80.9% (active).
In the case of `CN(C)C(=S)SSC(=S)N(C)C`, the growth is 105% and 125% in test [1]; 105% in test [2]; 65.5% and 90.9% in test [3]; 112% and 98.5% in [4]; 104% and 128% in test [5]; 102% and 113% in test [6]. The growth in test [7] is 75% and 96.9%; in test [8], 100% and 112%; in test [9], 77.7% and 103%; in test [10] it was 93% and 100%.
For the compound `CC[C@H](C)[C@H](NC(=O)c1ncccn1)C(=O)N(C)[C@H](C[C@@H](OC(C)=O)c1nc(C(=O)N[C@@H](Cc2ccccc2)C[C@H](C)C(=O)OC)cs1)C(C)C`, the growth was 9.45% (active) in [1]; 7.26% (active) in test [2]; 60.7% in test [3]; 4.19% (active) in test [4]; -8.95% (active) in test [5]; 30.6% in test [6]. Further, the growth in test [7] is 14.4%; in test [8] it was -51.1% (active); in [9], 50.2%; in [10], 5.61% (active).
Turning to `N#Cc1ccc(Cl)cc1`, the growth was 117% in test [1]; 99.4% in test [2]; 115% in test [3]; 108% in test [4]; 120% in test [5]; 108% in [6]. For the same compound, the growth in [7] is 113%; in test [8], 108%; in test [9], 104%; in [10], 106%.
With `C[C@]12CCC3[C@@H](C[C@@H]4SC(Nc5ccccc5)=N[C@@]45CC(=O)CC[C@]35C)[C@@H]1CCC2=O` (some centres not stated), the growth in test [1] is -14.7% (active); in [2] it was 1.87% (active); in [3], 8.73% (active); in [4], 5.67% (active); in [5], -63.8% (active); in [6] it was 27%. The growth in [7] was 24.2%; in [8], -44.8% (active); in [9], 3.21% (active); in test [10], 0.48% (active).
Consider `Cc1cc(C(C)(C)C)ccc1O`, for which the growth is 104% in [1]; 103% in test [2]; 104% in test [3]; 118% in test [4]; 102% in test [5]; 97.3% in [6]. Moreover, the growth in test [7] was 110%; in test [8], 111%; in [9], 100%; in test [10] it was 102%.
Turning to `CC1(C)S[C@H]2CC[C@H]3OC(=O)[C@@H]1N23`, the growth is 116% in [1]; 111% in test [2]; 101% in test [3]; 121% in [4]; 103% in test [5]; 113% in test [6]. In addition, the growth in test [7] is 88%; in test [8], 104%; in test [9], 116%; in [10] it was 106%.
For `N#CCN(CC#N)[N+](=O)[O-]`, the growth in test [1] was 107%; in [2], 105%; in [3] it was 111%; in test [4] it was 103%; in test [5] it was 106%; in [6], 102%. Moreover, the growth in test [7] is 110%; in [8], 102%; in test [9], 113%; in test [10] it was 97%.
For `N#CC(C#N)=Cc1cccc(F)c1`, the growth in test [1] is 105%; in [2], 96.8%; in test [3], 110%; in test [4], 109%; in [5] it was 110%; in test [6] it was 99.7%. For the same compound, the growth in [7] is 105%; in [8], 105%; in [9], 107%.
For `COc1c(O)cc2c(c1OC)-c1ccc(SC)c(=O)cc1C(NC(C)=O)CC2` (configuration not stated), the growth in [1] was -28.7% (active); in [2] it was -24.9% (active); in test [3] it was 39.9%; in [4] it was 2.58% (active); in test [5] it was 20.3%; in [6], 29.7%. The growth in [7] is 9.18% (active); in [8], -15% (active); in test [9] it was 20.1%; in [10] it was 15.7%.
Regarding `CNC(=O)Oc1ccc(Cl)cc1SSc1cc(Cl)ccc1OC(=O)NC`, the growth in [1] was 96.7%; in test [2], 63.1%; in [3] it was 78.2%; in test [4], 78.3%; in [5] it was 107%; in test [6], 65.8%. Also, the growth in test [7] is 75.7%; in test [8], 98.2%; in test [9] it was 79%; in [10], 112%.
`C[Se]/C=C1/C(=O)N(c2c(Cl)cccc2Cl)c2ccccc21`: the growth is 43.9% in [1]; 20.3% in [2]; 37.4% in [3]; 31.1% in test [4]; 19.4% in test [5]; 8.58% (active) in test [6]. Also, the growth in test [7] is 38%; in test [8] it was 0.963% (active); in test [9] it was -4.62% (active); in test [10], 20.4%.
Take `O=C(CCCN1CCC2(CC1)C(=O)NCN2c1ccccc1)c1ccc(F)cc1`: the growth was 79% and 34% in test [1]; 86% and 85.1% in test [2]; 96.1% and 92.9% in [3]; 103% and 74.2% in [4]; 116% and 105% in [5]; 91.1% and 62.8% in [6]. For the same compound, the growth in test [7] was 96.3% and 63.4%; in test [8], 124% and 62.6%; in test [9], 33.6% and 21.6%; in test [10], 80.8% and 54%.
For the compound `CC1=C([Te]c2ccccc2)C(=O)c2ccccc2C1=O`, the growth in test [1] is -53.4% (active); in test [2], 14.7%; in test [3], -49.5% (active); in test [4], -24.6% (active); in [5] it was -35.5% (active); in [6] it was -18.1% (active). The growth was -34.5% (active) in test [7], -71.4% (active) in test [8], -26.2% (active) in test [9] and -22.1% (active) in test [10].
Regarding `O=[N+]([O-])c1cc(Cl)c(Cl)cc1Cl`, the growth in [1] was 111% and 121%; in [2], 114% and 110%; in test [3], 115% and 126%; in test [4] it was 99.7% and 124%; in test [5], 142% and 111%; in [6] it was 105% and 114%. Moreover, the growth in [7] was 97.8% and 112%; in test [8], 82.4% and 102%; in [9] it was 80.1% and 111%; in [10], 102% and 114%.

For the origin of these results see PubChem BioAssay (NCI).
